Compound activity from PubChem.
Giardia kill: Giardia lamblia killing | Giardia lamblia trophozoite viability | activity change, % at 7.66 µM, hits read low | hit rate 0.15% among 340,000; in the data active = activity change below about -80%; inconclusive = between about -30% and that limit;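 note: parasites exposed to compound for two days anaerobically before the ATP read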
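Anaerobic 48 hrs incubation at 37 deg C of 100 trophozoites/well with test compounds; ATPLite 1-Step luminescence, 15-30 min RT, reports cellular ATP as viability.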
TDP1 block: TDP1 (human) enzyme inhibition; Q9NUW8; hit rate 0.28% among 350,000; Potency, µM (highest dose often 130 µM), for the others: at the top dose activity change, negative = inhibition, usual class: inhibitors; AID 485290; recombinant TDP1, AlphaScreen DNA substrate cleavage; note: potency is the fitted concentration of half-maximal effect; nearly all actives have a fitted effect of over 40% in size
Target sequence (Q9NUW8 whole entry, looked up): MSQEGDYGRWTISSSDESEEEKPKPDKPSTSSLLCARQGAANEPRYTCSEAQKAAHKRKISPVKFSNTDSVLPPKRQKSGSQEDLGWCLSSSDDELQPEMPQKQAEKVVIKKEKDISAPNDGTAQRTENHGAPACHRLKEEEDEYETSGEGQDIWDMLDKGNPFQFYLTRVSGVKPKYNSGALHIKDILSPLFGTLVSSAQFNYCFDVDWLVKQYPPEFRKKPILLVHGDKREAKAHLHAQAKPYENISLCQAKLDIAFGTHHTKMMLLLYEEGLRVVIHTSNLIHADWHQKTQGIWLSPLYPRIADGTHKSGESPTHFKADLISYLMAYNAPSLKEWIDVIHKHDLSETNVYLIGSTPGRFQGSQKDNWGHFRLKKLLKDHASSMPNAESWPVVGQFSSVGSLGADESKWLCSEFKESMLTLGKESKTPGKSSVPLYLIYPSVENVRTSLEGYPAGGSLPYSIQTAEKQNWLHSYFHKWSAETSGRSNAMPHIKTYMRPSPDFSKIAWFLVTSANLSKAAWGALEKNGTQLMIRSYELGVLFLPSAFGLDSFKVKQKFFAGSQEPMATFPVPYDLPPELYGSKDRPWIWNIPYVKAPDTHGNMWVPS
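E. coli-derived human Tdp1, 1 nM final. Cpd preinc 15 min RT; substrate 15 nM final, 5 min RT; AS bead mix 10 ug/ml final, 10 min RT. Signal loss = tyrosine-FITC cleavage. No-enzyme wells = max signal.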
TDP1 cell noCPT: qHTS for Inhibitors of human tyrosyl-DNA phosphodiesterase 1 (TDP1): qHTS in cells in absence of CPT. DT40 Tdp1-/- hTDP1 cells, no CPT, ATP luminescence, 48 h. Potency, µM (highest dose often 46.2 µM), for the others: at the top dose activity change, negative = growth inhibition, actives largely listed as inhibitors. hit rate 15% among 420,000; note: potency is the fitted concentration of half-maximal effect; nearly all actives have a fitted effect of over 55% in size
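A cellular qHTS used chicken DT40 cells lacking endogenous Tdp1 but carrying stably transfected human TDP1. Compounds were applied without camptothecin, and cell growth kinetics were judged by ATP-dependent luminescence after ≥48 hr.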
ELG1 DNA repair: ELG1-dependent DNA repair inhibition; HEK293T ELG1-luciferase reporter, luminescence, 16 h; DNA damage induced by 5-fluorouridine; Potency, µM (doses to about 46.1 µM), inactives show at the highest dose activity change, negative = inhibition, hits mostly inhibitors; hit rate 2.3% among 330,000; AID 504467; note: potency is the fitted concentration of half-maximal effect; nearly all actives have a fitted effect of over 55% in size
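Luminescence from the luciferase reporter, measured 30 min after ONE-Glo reagent at room temperature, was the read-out. Beforehand, 2,000 cells per well were exposed for 16 hr at 37 °C to 5-fluorouridine together with compound or vehicle.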
DT40 TDP1 CPT: DT40-hTDP1 cell growth loss with CPT; chicken DT40 Tdp1-/-;hTDP1 cells + 20 nM CPT, ATP luminescence, 48 h; Potency, µM (top dose mostly 46.2 µM), inactives show at the top dose activity change, negative = growth inhibition, hits mostly inhibitors; hit rate 12% among 420,000; note: potency is the fitted concentration of half-maximal effect; nearly all actives have a fitted effect of over 55% in size
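Chicken DT40 Tdp1-/- cells complemented with human TDP1, 400 cells/well, exposed to compounds plus 20 nM camptothecin for at least 48 h at 37 C; viability read as ATP content by CellTiter-Glo luminescence.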
IL1B secr inh: blocks inflammasome-driven IL-1 beta release. THP-1 LPS/ATP IL-1B secretion, AlphaLISA, 16 h; hits give low values. hit rate 4.7% among 360,000. activity change, % at 57.5 µM. AID 743279; in the data active = activity change below about -50%; inconclusive = mostly about -30% to -49%
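Secreted IL-1B measured by AlphaLISA bead assay after 16 h compound exposure of THP-1 cells; compounds (final up to 57.5 uM) added 1 h before LPS (250 ng/mL) and ATP (1.25 mM) stimulation; lower signal means less secretion.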
Starred values were filed as active, the others as inactive; i = inactive; ? = inconclusive; . = not tested or not shown; [ ] = remark or other dose. In the library only some 19% were active in any assay of this set; here they are far more common. Unless noted, calls come from the whole dose curve; as a rule, active = well fitted curve in the direction sought with a large enough effect; inconclusive = small, poorly fitted or top-dose-only effect, or another doubt; inactive = no such curve, though single readings can be large; an effect the other way counts as inactive or inconclusive. % is set by controls: 0 for no effect and ±100 for the full control effect.

SMILES	Giardia kill	TDP1 block	TDP1 cell noCPT	ELG1 DNA repair	DT40 TDP1 CPT	IL1B secr inh
CCC1=NN2C(=N)/C(=C\c3cccn3-c3ccc(C)c(C)c3)C(=O)N=C2S1	?	5%	-18%	18µM*	-8%	49
O=C(NC1CCCC1)C1CCN(C(=O)c2ccc(Cl)cc2Cl)CC1	8	7%	-1%	2%	7%	12
CC(C)CN(C(=O)CSc1nc2ccccc2c(=O)n1C)C1CCS(=O)(=O)C1 (stereo not drawn)	-24	-1%[56.1 µM]	-1%	0%	5%	-20
OC[C@@H]1CN(Cc2ccccc2)C[C@H](n2cnc3c(Nc4ccccc4)ncnc32)O1	.	.	-22%	.	-20%	-13
c1cncc(CNc2ncnc3ccc(-c4ccoc4)cc23)c1	-12	2%	?	?	10µM*	.
Cc1cc([N+](=O)[O-])ccc1NCc1ccc2ccccc2c1	10	6%	18µM*	2%	?	0
COc1ccc(OC)c(NC(=O)Cn2c(=O)n(Cc3nc(C)no3)c(=O)c3ccccc32)c1	.	0%	3%	.	-4%	.
COc1ccc(NC(=O)CSc2nnc(-c3cccs3)n2C)cc1OC	-8	0%	6%	-6%	-3%	11
CC1CNC(=S)N(c2ccc(F)cc2)C1=O (stereo not drawn)	-11	.	-1%	.	-5%	-6
CCOc1ccc(NCc2cccn2-c2nnc(N3CCC(C(=O)NCCCN4C(C)CCCC4C)CC3)s2)cc1 (stereo not drawn)	-1	8%	?	-2%	?	-7
COc1ccccc1CCNC(=O)c1cccc(S(=O)(=O)NCc2ccccc2)c1	8	.	?	-25%	?	5
CC(=O)Nc1cccc(Oc2nc(NCC3CC3)nc3ccsc23)c1	.	.	21µM*	.	16µM*	0
O=C(NC(=S)Nc1ccc(Cc2ccncc2)cc1)c1ccc(F)cc1	6	8%	16µM*	?	?	23
CN(C(=O)c1cccs1)c1ccc(OCC(=O)N2CCC(C(N)=O)CC2)cc1	-1	0%	?	15µM*	?	24
CCOC(=O)Cn1c(=NC(=O)c2cc(-c3cccs3)nc3ccccc23)sc2cc(S(N)(=O)=O)ccc21	-8	2%	16µM*	?	23µM*	-11
COc1ccc(C2C(C#N)=C(SC)NC3=C2C(=O)CC(C)(C)C3)cc1 (stereo not drawn)	10	2%	8.2µM*	-5%	6.5µM*	-15
COc1ccccc1C(CNC(=O)CSc1ccc2ccccc2c1)N(C)C (stereo not drawn)	-14	3%	?	-1%	?	i
CCC(=O)N1C2=C(c3ccccc3[C@@H]1CC(=O)Nc1ccc3ccccc3c1)[C@@H]1C(=O)N(c3ccccc3)C(=O)[C@@H]1[C@H](C)C2	.	17%[12.3 µM]	.	.	.	.
CCCCCOCC(O)CCC(=O)NN (stereo not drawn)	-4	0%	-2%	6%	-8%	0
CCCN1CCN(CCCNC(=O)c2ccc3c(Cl)c4c(nc3c2)CCCC4)CC1	4	3%	8.2µM*	8%	21µM*	-56*
CCOc1cc(-c2nnc(SCC(=O)NCc3ccc(C)cc3)nc2-c2ccc(OC)c(OCC)c2)ccc1OC	.	0%	?	.	?	.
O=c1ccncn1C1OC(CO)C(O)C1O (stereo not drawn)	2	.	10%	.	-4%	14
N#CC1=C(SCC(=O)Nc2ccc(C(=O)O)cc2)NC(=O)CC1c1ccco1 (stereo not drawn)	-10	.	-2%	-11%	-4%	1
FC(F)(F)c1cc(CO[C@H]2CCCN[C@H]2c2ccccc2)cc(C(F)(F)F)c1	.	-12%[56.1 µM]	13µM*	.	11µM*	.
Cc1ccc(CNS(=O)(=O)c2cc3c4c(c2)C(C)C(=O)N4CCC3)cc1 (stereo not drawn)	7	5%	-16%	-5%	?	38
COc1ccc(NC(=O)c2cc(-c3ccc(OC)c(OC)c3)nc3ccccc23)c(OC)c1	4	13%	16µM*	?	29µM*	6
COc1ccc(CCC(=O)Nc2ccc(-c3noc(-c4ccc(OC)c(OC)c4)n3)cc2)cc1	20	7%	?	?	-28%	17
O=C(Cc1cc(=O)[nH]c(=O)[nH]1)NCc1ccccc1	12	4%	-9%	22%	6%	14
